# According to PubChem BioAssay (EPA / NIEHS):
# Records with an inconclusive call do not appear. Calls of active or inactive are those of the source. Rule for the calls: active = hit-call score of the fitted dose curve at least 0.9, where 1 is the maximum; inconclusive = response in the unintended direction; inactive = score below 0.9.
# Read-out: Cytochrome P450 2B6 (Homo sapiens) (UniProt P20813)
# Assay: CLD_CYP2B6_48hr: CellzDirect (CLD) Gene Expression Assay for xenobiotic metabolism (CYP2B6) at 48 hours (AID 2283699);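 note: actives raise transcript level above DMSO so potency reflects induction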
# Method: CLD_48hr is a cell-based, multiplexed-readout assay that uses hepatocyte, a human liver primary cell, with measurements taken at 48 hours after chemical dosing in a 96-well plate.CLD_CYP2B6_48hr is one of 16 assay component(s) measured or calculated from the CLD_48hr assay. It is designed to make measurements of mRNA induction, a form of inducible reporter, as detected with chemiluminescence signals by Quantitative Nuclease Protection Assay (qNPA) technology.Data from the assay component CLD_CYP2B6_48hr was analyzed at the endpoint, CLD_CYP2B6_48hr, in the positive analysis fitting direction relative to DMSO as the negative control and baseline of activity. Using a type of inducible reporter, gain-of-signal activity can be used to understand changes in the reporter gene as they relate to the gene CYP2B6. Furthermore, this assay endpoint can be referred to as a primary readout. To generalize the intended target to other relatable targets, this assay endpoint is annotated to the cyp intended target family, where subfamily is xenobiotic metabolism.
# Human hepatocyte cultures were treated daily for two consecutive days with fresh dosing solutions containing appropriate concentrations of the 320 ToxCast chemicals (chemical identities were blinded to CellzDirect and other ToxCast collaborators), vehicle control (0.2% DMSO), and positive control inducers as summarized in Table 1. Due to the large number of treatment groups and chemicals examined, the ToxCast chemicals were divided into two groups (spanning two independent cultures of hepatocytes from separate donor preparations (Hu778: ToxCast plates 1 and 2; Hu776: ToxCast plates 3 and 4). Each preparation of human hepatocyte cultures was treated with respective vehicle control, medium only control, set of six positive controls/reference chemicals for the five hepatic receptor pathways, and a subset of eight of the ToxCast chemicals (indoxacarb, pyrithiobac-sodium, norflurazon, cyhalofop-butyl, methomyl, thiram, acetochlor, and propiconazole). These replicate data, coupled with internal replicates designed within the blinded ToxCast chemical library, provided additional data to evaluate interindividual differences between hepatocyte preparations and their potential impact on chemical profiles.Cell morphology and integrity were evaluated using phase-contrast microscopy as an indicator of hepatocyte cell health (Tyson & Green, 1987). Cultures for each treatment group (i.e., media, vehicle [0.2% DMSO], positive control inducers [multiple concentrations], and the ToxCast chemicals [multiple concentrations]) were observed and cell morphology was assessed relative to vehicle control cultures at each harvest time point (0, 6, 24, or 48 h). […] Images were evaluated at the conclusion of the study to assess changes in cell integrity and account for the effects of chemical exposure on uncharacteristic changes in concentration-dependent gene expression profiles. The results from these determinations of apparent cytotoxicity were annotated (yes/no) alongside the corresponding qNPA data for reference.At the conclusion of each treatment period, hepatocyte cultures (96-well) were washed with 1 volume of HBSS, lysed by addition of 25 ul ArrayPlate lysis buffer (HTG, Tucson, AZ), and 70 ul/well of Denaturation Oil, denatured by incubation at 95C for 10 min, and frozen at approximately -70C until analysis by nuclease protection assay (qNPA) (Roberts et al., 2007). For qNPA analysis, cell lysates were thawed at 50C for approximately 30 min, qNPA probes were added, and samples were incubated at 95C for 10 min to begin the detection process by denaturing the target RNA, dissociating the duplexes and secondary structure hybridization. At the conclusion of the hybridization period, S1 nuclease reagent was added to each sample to digest all nonprotected nucleotides at 50C for 60-90 min. […]
SMILES,AC50,outcome
COC(=O)c1c(C(F)F)nc(C(F)(F)F)c(C2=NCCS2)c1CC(C)C,0.378 µM (active),
CCC(C)n1c(=O)[nH]c(C)c(Br)c1=O (stereo not given),3.28 µM (active),
CCOc1cc(C(C)(C)C)ccc1C1COC(c2c(F)cccc2F)=N1 (stereo not given),2.11 µM (active),
COc1cc(OC)nc(NC(=O)NS(=O)(=O)c2ncccc2OCC(F)(F)F)n1,,inactive
CCOP(=O)(OCC)Oc1nc(Cl)c(Cl)cc1Cl,3.97 µM (active),
CCCN(CC)CC1COC2(CCC(C(C)(C)C)CC2)O1 (stereo not given),,inactive
CC(C)Nc1nc(Cl)nc(NC(C)C)n1,3.11 µM (active),
O=c1n(Cl)c(=O)n(Cl)c(=O)n1Cl,,inactive
Clc1nc(Cl)nc(Nc2ccccc2Cl)n1,,inactive
CC1(C)C(C(=O)OC(C#N)c2cccc(Oc3ccccc3)c2)C1(C)C (stereo not given),4.06 µM (active),
CCN(CC)c1nc(C)cc(OP(=S)(OC)OC)n1,0.684 µM (active),
CC(C)N1C(=O)N(c2ccccc2)CSC1=NC(C)(C)C,4.31 µM (active),
COCC(=O)N(c1c(C)cccc1C)C(C)C(=O)OC (stereo not given),3.08 µM (active),
COC(=O)NC(=S)Nc1ccccc1NC(=S)NC(=O)OC,20 µM (active),
COP(=S)(OC)SCn1nnc2ccccc2c1=O,4.19 µM (active),
C=CCOC(=O)C(C)(C)OC(=O)c1cc(-n2c(=O)cc(C(F)(F)F)n(C)c2=O)ccc1Cl,0.168 µM (active),
OC(c1ccc(Cl)cc1)(c1ccc(Cl)cc1)C(Cl)(Cl)Cl,4.47 µM (active),
CCCCC(C#N)(Cn1cncn1)c1ccc(Cl)cc1 (stereo not given),4.45 µM (active),
CC(C)Oc1cccc(NC(=O)c2ccccc2C(F)(F)F)c1,5.34 µM (active),
Cc1c(COC(=O)[C@@H]2[C@H](/C=C(\Cl)C(F)(F)F)C2(C)C)cccc1-c1ccccc1,3.39 µM (active),

SMILES,AC50,outcome
O=C(Nc1ccccc1-c1ccc(Cl)cc1)c1cccnc1Cl,1.89 µM (active),
COP(=O)(OC)O/C(C)=C/C(=O)N(C)C,,inactive
CS(=O)(=O)c1ccc(C(=O)C2C(=O)CCCC2=O)c([N+](=O)[O-])c1,,inactive
Nc1c(Cl)c(F)nc(OCC(=O)O)c1Cl,,inactive
C=C(C)CN(CC)c1c([N+](=O)[O-])cc(C(F)(F)F)cc1[N+](=O)[O-],,inactive
COC(=O)N(C(=O)N1CO[C@@]2(C(=O)OC)Cc3cc(Cl)ccc3C2=N1)c1ccc(OC(F)(F)F)cc1,0.505 µM (active),
N#Cc1c[nH]cc1-c1cccc2c1OC(F)(F)O2,2.54 µM (active),
CCSC(=O)N1CCCCCC1,0.378 µM (active),
O=P(O)(O)CCCl,,inactive
CSC(=O)c1c(C(F)F)nc(C(F)(F)F)c(C(=O)SC)c1CC(C)C,0.416 µM (active),
COc1ccc(-c2ccccc2)cc1NNC(=O)OC(C)C,,inactive
CC(C)C1(C)N=C(c2ncccc2C(=O)O)NC1=O (stereo not given),0.000587 µM (active),
CCCC(=NOCC)C1=C(O)CC(CC(C)SCC)CC1=O (stereo not given),,inactive
O=C(O)c1c(Cl)ccc2cc(Cl)cnc12,,inactive
COCC(C)N(C(=O)CCl)c1c(C)csc1C (stereo not given),5.14 µM (active),
CCCCC(O)(Cn1cncn1)c1ccc(Cl)cc1Cl (stereo not given),0.63 µM (active),
CCCCOCN(C(=O)CCl)c1c(CC)cccc1CC,2.5 µM (active),
COC(=O)NS(=O)(=O)c1ccc(N)cc1,,inactive
COCc1cnc(C2=NC(C)(C(C)C)C(=O)N2)c(C(=O)O)c1 (stereo not given),,inactive
CNC(=O)Oc1cccc2ccccc12,4.42 µM (active),
